# From PubChem BioAssay (EPA / NIEHS)
# Some compounds were tested as several samples or in several runs, with calls that do not always agree. Active and inactive are the calls of the source. How the source made its calls: active means hit-call score of the fitted dose curve at least 0.9, where 1 is the maximum; inactive means score below 0.9.
# Read-out: Thrombomodulin, THBD (gene 7056)
# Experiment: BSK_3C_Thrombomodulin: BioMAP Diversity Plus: 3C Assay for Thrombomodulin Biomarker Activity (AID 2283029)
# Settings: primary human endothelial cells (HUVEC); actives raise or lower the signal
# Description: BSK_3C is a cell-based, multiplexed-readout assay that uses umbilical vein endothelium, a human vascular primary cell, with measurements taken at 24 hours after chemical dosing in a 96-well plate.BSK_3C_Thrombomodulin is an assay component measured in the BSK_3C assay. It measures Thrombomodulin antibody related to regulation of gene expression using ELISA technology.Data from the assay component BSK_3C_Thrombomodulin was analyzed into 1 assay endpoint. This assay endpoint, BSK_3C_Thrombomodulin, was analyzed with bidirectional fitting relative to DMSO as the negative control and baseline of activity. Using a type of binding reporter, gain or loss-of-signal activity can be used to understand changes in the signaling as they relate to the gene THBD. Furthermore, this assay endpoint can be referred to as a primary readout, because this assay has produced multiple assay endpoints where this one serves a signaling function. To generalize the intended target to other relatable targets, this assay endpoint is annotated to the gpcr intended target family, where the subfamily is rhodopsin-like receptor.
# The levels of cell surface (or secreted, indicated by the prefix "s") biomarker endpoints were measured by ELISA. Overt cytotoxicity to cells in confluent adherent cultures (all systems other than the BT system) was assessed by measuring total protein levels using sulforhodamine B (SRB) staining in parallel cultures at the time of biomarker measurements, indicated as SRB endpoints. For proliferation assays for adherent cell types, individual cell types are cultured at sub-confluence and relative cell numbers quantified by SRB staining at time points optimized for each system (48 h: 3C and CASM3C systems; 72 h: BT and HDF3CGF systems; 96 h: SAg system). SRB was performed by staining cells with 0.1% SRB after fixation with 10% TCA and reading wells at 560 nm.Viability and proliferation of PBMC (T cells) was quantified by Alamar Blue reduction for the SAg and BT systems. For PBMC viability (referred to as PBMC Cytotoxicity within the assay endpoint names), cells were plated (75,000/well in a 96-well plate) and then chemical samples added for 1 h before addition of activators, SEB and TSST-1 (20 ng/mL final concentration each). Cells were incubated for 90 h. Then, Alamar Blue (20 uL/well) (Invitrogen, Cat DAL1100) was added for 6 h, and the plates were read with a fluorescence microplate reader at 546/580 nm (excitation/emission). For PBMC proliferation, cells were plated and activated as above but incubated for only 16 h prior to addition of Alamar Blue. Plates were read after 6 h.
Structure (SMILES),outcome,AC50
FC(F)=C(F)C(F)(F)C(F)(F)C(F)(F)C(F)(F)C(F)(F)C(F)(F)F,inactive,–
Cc1ccc(S(=O)(=O)NC(=O)NN2CCCCCC2)cc1,inactive,–
COc1cc2c(c(OC)c1OC)-c1ccc(OC)c(=O)cc1[C@@H](NC(C)=O)CC2,inactive,–
O=C(O)[C@H](O)[C@@H](O)C(=O)O,inactive,–
O=S1(=O)CCCO1,inactive,–
CCCCCCCCCCCCCCO,inactive,–
O=S(=O)(O)CCC(F)(F)C(F)(F)C(F)(F)C(F)(F)C(F)(F)C(F)(F)F,inactive,–
C=CN1CCCC1=O,inactive,–
CC1(C)C(=O)N(Cl)C(=O)N1Cl,inactive,–
CNC(C)=O,inactive,–
CCCCCCCCN(C)C,inactive,–
c1ccc2ncccc2c1,inactive,–
CC(C)CC(C)O (stereo not given),inactive,–
FC(F)(F)COC(OCC(F)(F)F)OCC(F)(F)F,inactive,–
C[C@]12C=CC(=O)C=C1CC[C@H]1[C@@H]3C[C@@H](O)[C@](O)(C(=O)CO)[C@@]3(C)C[C@H](O)[C@@]12F,inactive,–
CCCc1ccccc1,inactive,–
O=C1CN(N=Cc2ccc([N+](=O)[O-])o2)C(=O)N1,inactive,–
c1ccc(C(O[C@@H]2CCCN(CCc3ccc4c(c3)OCO4)C2)c2ccccc2)cc1,inactive,–
CC(C)CCCCCCOC(=O)C1CCCCC1C(=O)OCCCCCCC(C)C (stereo not given),inactive,–
NCC(F)(F)C(F)(F)C(F)(F)C(F)(F)F,inactive,5.95 µM (active)

Structure (SMILES),outcome,AC50
OC(Cn1cncn1)(Cn1cncn1)c1ccc(F)cc1F,inactive,–
OCC(CO)(CO)CO,inactive,–
OC[C@H]1O[C@@H]2O[C@H]3[C@H](O)[C@@H](O)[C@@H](O[C@H]4[C@H](O)[C@@H](O)[C@@H](O[C@H]5[C@H](O)[C@@H](O)[C@@H](O[C@H]6[C@H](O)[C@@H](O)[C@@H](O[C@H]7[C@H](O)[C@@H](O)[C@@H](O[C@H]1[C@H](O)[C@H]2O)O[C@@H]7CO)O[C@@H]6CO)O[C@@H]5CO)O[C@@H]4CO)O[C@@H]3CO,inactive,–
OCCC(F)(F)C(F)(F)C(F)(F)C(F)(F)F,inactive,–
C=CCc1cc(S(=O)(=O)c2ccc(O)c(CC=C)c2)ccc1O,inactive,–
c1ccc2cc3ccccc3cc2c1,inactive,–
CCOC(N)=O,inactive,–
OCc1ccccc1,inactive,–
NC(=O)NN=Cc1ccc([N+](=O)[O-])o1,inactive,–
COCc1nnc(-c2ccc[n+]([O-])c2)n1-c1c(Cl)c(Cl)cc2[nH]c(=O)c(=O)[nH]c12,inactive,–
OC(CCl)CCl,inactive,–
CCc1ccc(O)c(C(C)(C)C)c1,inactive,–
CCc1cccc(CC)c1N,inactive,–
O=C(Cl)C(F)(F)C(F)(F)C(F)(F)C(=O)Cl,inactive,–
Cc1nccn1-c1ccc(Sc2cccc(C3(C(N)=O)CCOCC3)c2)cc1,–,8.22 µM (active)
Cn1cc[nH]c1=S,inactive,–
CC(=O)c1ccccc1,inactive,–
CC(C)c1nnc2ccc(-c3ocnc3-c3cc(F)ccc3F)cn12,–,0.451 µM (active)
CCCCCCCCCC,inactive,–
